Results filed as inconclusive are left out. Active and inactive are the calls of the source. The call rests on the fitted dose curve; in most records, active means well fitted cell-killing curve with a large enough effect; inconclusive means small, poorly fitted or top-dose-only effect; inactive means no such curve, though single readings can be large or run the other way.
experiment: qHTS of pediatric cancer cell lines to identify multiple opportunities for drug repurposing: Primary screen for SK-N-MC cells (AID 1347093); conditions: SK-N-MC viability, CellTiter-Glo luminescence, 48 h; series mostly up to 46 µM
Source text: Drug repurposing or repositioning has been offered as a strategy for drug development in oncology programs. This approach has special potential for childhood cancers and other rare or orphan diseases, where the expected return on new drug development has been a disincentive to pharmaceuticals.
In this project we exploit the poly-pharmacology of drugs to discover new indications via phenotypic screening of a panel of 19 well-characterized cell lines derived from solid tumors seen in children and adolescents. The goal is to identify approved drugs with previously unrecognized anticancer properties that has the potential to reveal new mechanisms and biological processes involved in carcinogenesis or drug resistance. We employed a titration-based paradigm (quantitative high-throughput screening or qHTS), where all compounds were tested at multiple concentrations for their effect on cell viability. Concentration-response curves (CRCs) were derived directly from the primary screen, and both potency and efficacy values were used to identify compounds with robust bioactivity profiles. We screened the NIH Chemical Genomics Center (NCGC) Pharmaceutical Collection (NPC) and Mechanism Interrogation Plate (MIPE) small molecule collections of approved and investigational compounds against these cell lines; and measured metabolically active cells after 48 hours of compound treatment as a proxy for cell viability.
Assay Submitter: Nathalia J. Martinez, National Center for Advancing Translational Sciences, National Institutes of Health, Rockville, MD, USA; email: natalia.martinez@nih.gov
[1] Shen, M et al. Quantitative high-throughput phenotypic screening of pediatric cancer cell lines identifies multiple opportunities for drug repurposing. Oncotarget 2017 Dec 19;9(4):4758-4772. PMID 29435139.
The cells were obtained from University of North Carolina (UNC), Pediatric Preclinical Testing Program (PPT), and Coriell Institute (CI).
qHTS cell viability assay:
Cells were assayed in growth media at a density of 500-1,000 cells/well. Five microliters of cells were dispensed into 1,536-well, white, solid-bottom, TC-treated plates (Greiner Bio One) using a multidrop dispenser and incubated at 37 degrees C, 5% CO2, under a humidified atmosphere for 5 hours. Twenty-three nanoliters of compounds and controls (neutral control DMSO or positive control bortezomib at final concentration of 2.3 µM) were subsequently transferred by Kalypsys pintool. For primary screens, the MIPE collection was tested at 11-point dilutions (final concentrations range from 0.78 nM to 46 µM) and the NPC collection at 8-point dilutions (final concentrations range from 0.59nM to 46 µM). Compounds tested in follow-up screens were assayed at 11-point dilutions. Cells were incubated for 48 hours, followed by addition of 3 uL of CellTiter-Glo (Promega). After a 15 min incubation at room temperature, samples were analyzed for luminescence intensity using a ViewLux High-throughput CCD imager equipped with clear filters.
Potency means the concentration at half of the fitted maximal effect.

Row | Structure (SMILES) | Potency
1 | FC(F)c1nc2ccccc2n1-c1nc(N2CCOCC2)nc(N2CCOCC2)n1 | 59 nM (active)
2 | Oc1cc(-c2nc(-c3ccccc3)[nH]c2-c2ccncc2)ccc1Cl | 662 nM (active)
3 | CC(C)c1cnn2c(NCc3ccccc3)cc(NCCCCCCN)nc12 | 662 nM (active)
4 | CC(C=CC(=O)NO)=C[C@@H](C)C(=O)c1ccc(N(C)C)cc1 | 264 nM (active)
5 | C=C1C(=O)O[C@H]2[C@@H]1CCC(C)=CCC[C@@]1(C)O[C@@H]21 | 7430 nM (active)
6 | O=C(CN1C(=O)C2(CCCC2)NC[C@H]1c1cc(F)cc(F)c1)Nc1ccc2c(c1)C[C@@]1(C2)C(=O)Nc2ncccc21 | inactive
7 | Nc1ccc(C(=O)Nc2cccc(-c3nc(N4CCOCC4)c4oc5ncccc5c4n3)c2)cn1 | 1180 nM (active)
8 | N[C@H]1CN(c2c(F)cc3c(=O)c(C(=O)O)cn(C4C[C@@H]4F)c3c2Cl)CC12CC2 (stereo not given in full) | inactive
9 | CN1[C@H]2CC(OC(=O)[C@@H](CO)c3ccccc3)C[C@H]1[C@H]1O[C@H]12 (stereo not given in full) | inactive
10 | OCc1ccccc1O[C@@H]1O[C@H](CO)[C@H](O)[C@H](O)[C@H]1O | inactive
11 | CCN(CC)CCCCNc1ncc2c(n1)N(C)C(=O)N(c1c(Cl)c(OC)cc(OC)c1Cl)C2 | 13200 nM (active)
12 | CCCCCCCN(CC)CCCC(O)c1ccc(NS(C)(=O)=O)cc1 (stereo not given) | inactive
13 | C=C(C)[C@@H]1CC[C@]2(C)CC[C@]3(C)[C@H](CC[C@@H]4[C@@]5(C)CC[C@H](O)C(C)(C)[C@H]5CC[C@]43C)[C@@H]12 | inactive
14 | COc1cc([C@@H]2c3cc4c(cc3[C@H](O)[C@H]3COC(=O)[C@@H]23)OCO4)cc(OC)c1OC | 74.3 nM (active)
15 | CC(O)(C#Cc1ccc2c(c1)N(c1nc(N)ncc1Cl)CC2)c1nccs1 (stereo not given) | 2350 nM (active)
16 | COc1ccc2c(c1OC)C(=O)OC2[C@H]1c2c(cc3c(c2OC)OCO3)CCN1C (stereo not given in full) | 83.3 nM (active)
17 | COc1cc2c(cc1O)CCC1C2CC[C@@]2(C)C1CC[C@@H]2O (stereo not given in full) | 6620 nM (active)
18 | CC(=O)OC[C@@H]1O[C@@H](n2ccc(=O)[nH]c2=O)[C@H](OC(C)=O)[C@H]1OC(C)=O | inactive
19 | CCOc1cc2ncc(C#N)c(Nc3ccc(OCc4ccccn4)c(Cl)c3)c2cc1NC(=O)C=CCN(C)C | 105 nM (active)
20 | COc1cc(C(C)C)c(Oc2cnc(NC(CO)CO)nc2N)cc1I | 1050 nM (active)

Row | Structure (SMILES) | Potency
21 | Cn1cc(C=CC(=O)c2cccc(F)c2)cc1C=CC(=O)NO | 2960 nM (active)
22 | C[C@H]1O[C@H](O[C@H]2[C@H](O)[C@@H](O)[C@@H](O[C@H]3[C@H](O)[C@@H](O)C(O)O[C@H]3CO)O[C@H]2CO)[C@H](O)[C@@H](O)[C@H]1N[C@H]1C=C(CO)[C@@H](O)[C@H](O)[C@@H]1O (stereo not given in full) | 33200 nM (active)
23 | C[C@H]1COc2c(N3CCN(C)CC3)c(F)cc3c(=O)c(C(=O)O)cn1c23 | inactive
24 | c1ccc(CNc2nc(NCc3ccccc3)c3ccccc3n2)cc1 | 11800 nM (active)
25 | C[C@H](NCc1ccc2c(c1)nc(NC(=O)c1ccc(-c3cn[nH]c3)s1)n2CCc1ccccc1)C(C)(C)C | 1660 nM (active)
26 | C[C@@H]1[C@H](C)CC[C@]2(C(=O)O)CC[C@]3(C)C(=CC[C@@H]4[C@@]5(C)C[C@@H](O)[C@H](O)[C@@](C)(CO)[C@H]5CC[C@]43C)[C@@H]12 | inactive
27 | OC[C@@H](O)[C@@H](O)[C@H](O)[C@@H](O)CO | inactive
28 | CC1(C)CC(O)CC(C)(C)N1[O] | inactive
29 | NC[C@H]1O[C@H](O[C@H]2[C@@H](O)[C@@H](O[C@H]3O[C@H](CO)[C@@H](O)[C@H](N)[C@@H]3O)[C@H](N)C[C@@H]2N)[C@H](N)C[C@H]1O | inactive
30 | C[C@]12C=CC(=O)N[C@@H]1CC[C@H]1[C@H]3CC[C@@H](C(=O)Nc4cc(C(F)(F)F)ccc4C(F)(F)F)[C@@]3(C)CC[C@@H]12 | inactive
31 | CCS(=O)(=O)Nc1ccc2[nH]c(O)c(C(=Nc3ccc(CN4CCCCC4)cc3)c3ccccc3)c2c1 | 118 nM (active)
32 | CC(C)n1cnc2c(NCCc3ccc(O)cc3)nc(-c3csc4ccccc34)nc21 | 3320 nM (active)
33 | COC(=O)[C@@H]1[C@H]2C[C@@H]3c4[nH]c5ccccc5c4CCN3C[C@@H]2CC[C@@H]1O | 2960 nM (active)
34 | Cc1cnc(NC(=O)Nc2cc(Br)c(C)cc2OC[C@@H]2CNCCO2)cn1 | 166 nM (active)
35 | C[C@@]12C(=O)OC(=O)[C@@]1(C)C1CCC2O1 | 2350 nM (active)
36 | Cc1cc(Nc2ncc3c(n2)N(C)C(=O)N(c2cc(NC(=O)c4cccc(C(F)(F)F)c4)ccc2C)C3)n(C)n1 | 209 nM (active)
37 | N#Cc1cc(NC(=O)Nc2nnc(-c3ccncc3)s2)ccc1-c1cn[nH]c1 | inactive
38 | N#CC(=Cc1ccc(O)c(O)c1)C(=O)NCc1ccccc1 | 14800 nM (active)
39 | CN1CCCN(C(=O)c2cccc(-c3ccc(C=C4C(=O)Nc5ccc(Cl)cc54)o3)c2)CC1 | 14800 nM (active)
40 | NC(=O)Nc1sc(-c2ccc(F)cc2)cc1C(N)=O | 59 nM (active)
